Measured values taken from PubChem BioAssay (NCI).
About 83,000 compounds went through this panel and 20% of them were active in at least one assay; those are over-represented in the sample as a whole.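 Interpretation: 100, growth as untreated; towards 0, rising growth inhibition; 0, no net growth; 0 to -100, cell death. Compounds scoring below 10 were considered active.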 Activity calls are given as the source filed them.

Experiments:
Assay in all cases: NCI-60 one-dose screen, 48 h (100 = growth as untreated, 0 = no growth, -100 = all killed)
Settings in all cases: 10 µM
[1] = test system: HCT-15 colon
[2] = test system: HT29 colon
[3] = test system: SNB-75 CNS
[4] = test system: SNB-19 CNS
[5] = test system: U251 CNS
[6] = test system: PC-3 prostate
[7] = test system: SK-MEL-5 melanoma
[8] = test system: UACC-62 melanoma
[9] = test system: LOX IMVI melanoma
[10] = test system: SK-MEL-28 melanoma
[11] = test system: EKVX NSCLC
[12] = test system: SN12C renal
[13] = test system: UO-31 renal
[14] = test system: TK-10 renal
[15] = test system: ACHN renal
[16] = test system: CAKI-1 renal
[17] = test system: A498 renal
[18] = test system: CCRF-CEM leukemia
[19] = test system: MOLT-4 leukemia

Measured: growth

COc1ccc(CCN2CCC(Nc3nc4ccccc4n3Cc3ccc(F)cc3)CC2)cc1
inactive: [4] 40.6% | [6] 29.4% | [11] 45.1% | [12] 34.1% | [15] 12.5%
active: [1] -23% | [2] -53.6% | [3] -29.9% | [5] -70.9% | [7] -100% | [8] -85.6% | [9] -87.9% | [10] -76.7% | [13] -19.8% | [14] -6.61% | [16] -1.28% | [17] -9.07% | [18] -13.6% | [19] -40.7%

CCN1CC(CCN2CCOCC2)C(C(c2ccccc2)c2ccccc2)C1=O (configuration not stated)
inactive: [1] 94.1% | [2] 102% | [3] 102% | [4] 102% | [5] 101% | [6] 82.7% | [7] 100% | [8] 94.8% | [9] 97.2% | [10] 116% | [11] 97.8% | [12] 98.4% | [14] 114% | [15] 107% | [16] 91.5% | [17] 79.5% | [18] 96.4%

COc1ccc2nc3cc(Cl)ccc3c(Nc3cc(CN4CCCC4)c(O)c(CN4CCCC4)c3)c2n1
active: [1] 5.6% | [2] 1.23% | [3] -64.4% | [6] 6.93% | [7] -96.1% | [8] -23.4% | [9] -8.24% | [10] -21.8% | [11] 8.66% | [16] -4.38% | [17] -17.4% | [18] 2.85% | [19] -25.2%
inactive: [4] 14.5% | [5] 10.4% | [12] 10.7% | [14] 21.4% | [15] 22.9%

CCCCc1oc2ccccc2c1C(=O)c1cc(I)c(OCCN(CC)CC)c(I)c1
inactive: [3] 12.5% | [15] 20%
active: [1] -50.5% | [2] -61.2% | [4] -60.6% | [5] -86.3% | [6] -8.07% | [7] -100% | [8] -86.8% | [9] -88.7% | [10] -87.8% | [11] 3.63% | [12] 5.13% | [13] -37% | [14] -40.5% | [17] -47.3% | [18] -32.2% | [19] -54.3%

COc1cc(C(=O)n2nc(-c3cc(OC)c(OC)c(OC)c3)nc2N)cc(OC)c1OC
inactive: [1] 100% | [2] 82.7% | [3] 81.9% | [4] 102% | [5] 97.3% | [6] 95.7% | [7] 94.5% | [8] 102% | [9] 95.8% | [10] 97% | [11] 90.6% | [12] 109% | [13] 83.2% | [14] 98.1% | [15] 95.8% | [17] 77.6% | [19] 81.5%

C(=N\Nc1ncnc2sc3c(c12)CCNC3)/c1cccc2ccccc12
inactive: [1] 18.9% | [2] 16.8% | [3] 62.5% | [4] 79.1% | [5] 83% | [6] 76.9% | [7] 97.1% | [8] 101% | [9] 50.4% | [10] 103% | [11] 92.7% | [12] 82.4% | [13] 74.4% | [14] 104% | [15] 47.9% | [16] 92% | [17] 98% | [19] 48.1%

CCCCC(CC)CN=C(N)NC(N)=NCCCCCCN=C(N)NC(N)=NCC(CC)CCCC (configuration not stated)
active: [1] 7.37% | [2] -82.8% | [3] -72.5% | [4] -87.2% | [5] -89.8% | [6] -69.7% | [7] -89.8% | [8] -58% | [9] -80.8% | [10] -79.6% | [11] -80.9% | [12] -85.3% | [13] 4.54% | [14] -15.3% | [15] 4.41% | [16] -17.3% | [17] -31.3% | [18] -54% | [19] -73.7%

CC(=O)O[C@@]12CO[C@@H]1C[C@H](O)[C@@]1(C)C(=O)[C@H](O)C3=C(C)[C@@H](OC(=O)[C@H](O)[C@@H](NC(=O)OC(C)(C)C)c4ccccc4)C[C@@](O)([C@@H](OC(=O)c4ccccc4)C12)C3(C)C (some centres not stated)
inactive: [1] 16.5% | [4] 37.8% | [5] 24.2% | [6] 31.7% | [7] 28.6% | [8] 52.5% | [9] 44.6% | [10] 77.9% | [11] 59% | [12] 56.3% | [13] 33.5% | [14] 42.1% | [15] 56.9% | [17] 22.6% | [18] 29.9% | [19] 25.4%
active: [2] 6.02% | [3] -2.3% | [16] 4.8%

CN(C)CCCN1c2ccccc2CCc2ccc(Cl)cc21
active: [7] -29.7% | [8] 7.82%
inactive: [1] 51.4% | [2] 18.8% | [3] 39.2% | [4] 96.1% | [5] 55.4% | [6] 40.8% | [9] 56.9% | [10] 36.9% | [11] 70.5% | [12] 61.5% | [13] 47.3% | [14] 71.3% | [15] 69.2% | [16] 51.6% | [17] 39.9% | [18] 60.5% | [19] 30.8%

CNC(=O)c1c(I)c(NC(C)=O)c(I)c(C(=O)O)c1I
inactive: [1] 105% | [2] 103% | [3] 87.3% | [4] 96.2% | [5] 102% | [6] 93% | [7] 108% | [8] 98.5% | [9] 94.5% | [10] 114% | [11] 126% | [12] 95.6% | [13] 88.6% | [14] 114% | [15] 102% | [16] 115% | [17] 99.3% | [18] 104% | [19] 110%

CC(C)Cc1ccc([C@H](C)C(=O)O)cc1
inactive: [1] 97% | [2] 106% | [3] 79.4% | [4] 108% | [5] 101% | [6] 93.6% | [7] 102% | [8] 103% | [9] 101% | [10] 109% | [11] 104% | [12] 103% | [13] 86.5% | [14] 100% | [15] 108% | [16] 93.7% | [17] 99.1% | [18] 102% | [19] 90.5%

CCC1NC(=O)c2cc(S(N)(=O)=O)c(Cl)cc2N1 (configuration not stated)
inactive: [1] 109% | [2] 109% | [3] 105% | [4] 105% | [5] 96.3% | [6] 93.6% | [7] 104% | [8] 103% | [9] 99.9% | [10] 121% | [11] 109% | [12] 94% | [13] 98.8% | [14] 106% | [15] 108% | [16] 104% | [17] 110% | [18] 97.7% | [19] 113%

C[C@]12CCC3c4ccc(O)cc4C[C@@H](CCCCCCCCCS(=O)CCCC(F)(F)C(F)(F)F)C3C1CC[C@@H]2O (some centres not stated)
inactive: [1] 71.6% | [2] 72.1% | [3] 64.4% | [4] 89.8% | [5] 68.3% | [6] 52.5% | [7] 76% | [8] 83.3% | [9] 90.1% | [10] 97.1% | [11] 64.8% | [12] 93.7% | [14] 93% | [15] 74.3% | [16] 59.2% | [17] 84.6% | [18] 73.6% | [19] 39.6%

O[C@@H]1CO[C@H]2[C@@H]1OC[C@@H]2O
inactive: [1] 102% | [2] 103% | [3] 91.1% | [4] 99.5% | [5] 108% | [6] 90% | [7] 116% | [8] 103% | [9] 97% | [10] 113% | [11] 87.6% | [12] 103% | [13] 106% | [14] 117% | [15] 98.9% | [16] 79.2% | [18] 101% | [19] 116%

C/C(=N\O)c1ccc(NC(=O)CSc2nnc(-c3ccccc3)n2-c2ccccc2)cc1
inactive: [1] 97.5% | [2] 84% | [3] 45.8% | [4] 97.2% | [5] 59.2% | [6] 73.7% | [7] 48.6% | [8] 81.9% | [9] 63.6% | [10] 97.7% | [11] 91.9% | [12] 72.4% | [13] 76.2% | [15] 63.7% | [16] 85.6% | [17] 92.7% | [18] 92% | [19] 95.2%

CCCCCC(=O)O[C@]1(C(C)=O)CCC2C3CCC4=CC(=O)CC[C@]4(C)C3CC[C@@]21C (some centres not stated)
active: [6] 6.12% | [7] -1.8% | [19] -23.1%
inactive: [1] 26.2% | [2] 16.6% | [3] 46.3% | [4] 43.7% | [5] 23.9% | [8] 18.5% | [9] 10.4% | [10] 49.4% | [11] 27.1% | [12] 21.5% | [13] 18.1% | [14] 40.4% | [15] 24% | [16] 18.6% | [17] 19.4% | [18] 21%

C=CCSC(CC)(CC)C(=O)NC
inactive: [1] 101% | [2] 87% | [3] 89.5% | [4] 102% | [5] 101% | [6] 101% | [7] 103% | [8] 103% | [9] 100% | [10] 110% | [11] 104% | [12] 101% | [13] 94.4% | [14] 102% | [15] 107% | [17] 104% | [18] 101% | [19] 93%
